Source: PubChem BioAssay
Active and inactive are the calls of the source.

Columns and labels:
[1] = tested on: Plasmodium falciparum Sir2 (PF13_0152, Sir2A); assay: pfSir2 binders on small-molecule microarrays, primary screen, biochemical, small-molecule microarray, 635 nm fluorescence (AID 1098); details: small-molecule microarray binding, fluorescence 635 nm; higher = more signal;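 note: score merges spot fluorescence intensity with its signal-to-noise ratio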
[2] = small-molecule microarray binders of probe aDKK1, primary screen, biochemical, biotinylated probe, 635/667 nm fluorescence (AID 1099); details: higher = more signal;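 note: score merges 667nm spot fluorescence with signal to noise across triplicate slides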
[3] = small-molecule microarray binders of probe aCHRDL2, primary screen, biochemical, biotinylated probe, 635/667 nm fluorescence (AID 1100); details: higher = more signal
[4] = splicing luciferase reporter signal modulators, primary screen, spliceosome inhibition project, cell-based, HEK293, splice +/- reporter (AID 1101); details: luminescence, 24 h, higher = more signal, called active from +8 up or from −8 down;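 note: HEK293 cells carrying a splicing-competent luciferase reporter gene; test concentration not given here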
[5] = molecular target: Fibroblast growth factor 10 (Homo sapiens) (UniProt O15520); assay: FGF10 binders on small-molecule microarrays, primary screen, biochemical, small-molecule microarray, 635 nm fluorescence (AID 1102); details: FGF10 binding, fluorescence 635 nm, higher = more signal
[6] = tested on: glycogen synthase kinase-3 (GSK3A per assay name; protocol says GSK3B); assay: GSK3 binders on small-molecule microarrays, primary screen, biochemical, small-molecule microarray, 635 nm fluorescence, GSK3A (AID 1103); details: small-molecule microarray binding, fluorescence 635 nm; higher = more signal; note: the record names both GSK3A and GSK3B
[7] = molecular target: Epidermal growth factor receptor (Homo sapiens) (UniProt P00533); assay: EGFR binders on small-molecule microarrays, primary screen, biochemical, small-molecule microarray, 635 nm fluorescence (AID 1104); details: EGFR binding, higher = more signal;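 note: score merges 667 nm emission intensity with spot signal to noise over triplicate slides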
[8] = molecular target: Follistatin-related protein 3 (Homo sapiens) (UniProt O95633); assay: FSTL3 binders on small-molecule microarrays, primary screen, biochemical, small-molecule microarray, 635 nm fluorescence (AID 1105); details: FSTL3 binding, higher = more signal;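 note: score merges emission near 667 nm and signal to noise per printed spot across three slides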
[9] = molecular target: Dickkopf-related protein 1 (Homo sapiens) (UniProt O94907); assay: DKK1 binders on small-molecule microarrays, primary screen, biochemical, small-molecule microarray, 635 nm fluorescence scan (AID 1106); details: DKK1 binding, higher = more signal;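 note: score merges emission near 667 nm with signal to noise over three replicate slides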
[10] = tested on: Inhibin beta A chain (activin A); assay: INHBA (activin A) binders on microarrays, primary screen, biochemical, small-molecule microarray, 635 nm fluorescence scan (AID 1107); details: small-molecule microarray binding, higher = more signal;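 note: mouse activin A protein probed at 4.33 µg/mL on printed slides; score merges bound-protein fluorescence near 667 nm with spot signal-to-noise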
[11] = tested on: Human papillomavirus type 1a protein E7 (residues 44-93); assay: HPV1a E7 fragment binders on microarrays, primary screen, biochemical, small-molecule microarray, residues 44-93, 635 nm fluorescence (AID 1108); details: small-molecule microarray binding, fluorescence 635 nm; higher = more signal;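 note: E7 fragment applied at 1 µg/mL in TBST for 1 h at 4 C; score combines spot fluorescence with its signal to noise ratio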
[12] = modulators of HCV replicon luciferase signal, primary screen, HCV replication inhibitor project, Huh7 cells, luciferase reporter (AID 1109); details: 48 h, higher = more signal;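 note: huh7 hepatoma cells harbouring a luciferase neomycin HCV replicon reporter; luciferase luminescence as measure of HCV replicon replication; test concentration not given here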
[13] = molecular target: Left-right determination factor 2 (Homo sapiens) (UniProt O00292); assay: LEFTY2 binders on small-molecule microarrays, primary screen, biochemical, small-molecule microarray, 635 nm fluorescence scan (AID 1110); details: LEFTY2 binding, higher = more signal
[14] = molecular target: Calmodulin-1 (Homo sapiens) (UniProt P0DP23); assay: CALM1 binders on microarrays, EGTA buffer, profiling panel, biochemical, small-molecule microarray, Cy5-labelled CALM1 (AID 1111); details: Cy5-CALM1 binding fluorescence, higher = more signal;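 note: labelled calmodulin applied in Tris saline Tween buffer holding calcium plus EGTA and DTT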
[15] = molecular target: Calmodulin-1 (Homo sapiens) (UniProt P0DP23); assay: calcium-bound CALM1 binders on microarrays, profiling panel, artefact control for SMM control-protein annotation, biochemical, small-molecule microarray, Cy5-labelled CALM1, plus calcium (AID 1112); details: Cy5-CALM1 binding fluorescence, higher = more signal;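 note: score merges spot fluorescence with signal to noise from triplicate slides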
[16] = small-molecule microarray binders of probe aWnt5a, primary screen, biochemical, biotinylated probe, 635/667 nm fluorescence (AID 1113); details: higher = more signal;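 note: score merges 667 nm fluorescence intensity with signal-to-noise per printed feature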
[17] = small-molecule microarray binders of probe aShh, primary screen, biochemical, biotinylated probe, 635/667 nm fluorescence (AID 1114); details: higher = more signal;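 note: probe is biotin-labelled aShh protein from a stem cell growth factor screen; measures binding of labelled protein to compounds printed on the slide; score merges feature fluorescence at 667 nm with signal-to-noise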
[18] = small-molecule microarray binders of probe aNog, primary screen, biochemical, biotinylated probe, 635/667 nm fluorescence (AID 1115); details: higher = more signal;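 note: probe is biotinylated aNog protein used at 0.15 µg/mL for 1 h at 4 C; z-score combines 667 nm fluorescence of each spot with its signal to noise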
[19] = molecular target: Torsin-1A-interacting protein 1 (Homo sapiens) (UniProt Q5JTV8); assay: LAP1 binders from COS7 cell lysate, primary screen, small-molecule microarray, 635/667 nm fluorescence (AID 1116); details: COS7-hLAP1 lysate binding, 635 nm fluorescence, higher = more signal
[20] = molecular target: Alpha-bungarotoxin (Bungarus multicinctus) (UniProt P60615); assay: alpha-bungarotoxin binders on microarray, profiling panel, artefact control for SMM control protein annotation, biochemical, small-molecule microarray, Alexa647 label, 635/667 nm fluorescence (AID 1117); details: alpha-BTX-A647 binding fluorescence, higher = more signal
Chain of Alpha-bungarotoxin (Bungarus multicinctus) (P60615 whole entry, looked up): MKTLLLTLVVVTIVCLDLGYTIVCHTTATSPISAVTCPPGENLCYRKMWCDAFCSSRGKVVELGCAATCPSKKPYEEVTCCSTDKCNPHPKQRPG

Chain of Dickkopf-related protein 1 (Homo sapiens) (O94907 whole entry, looked up): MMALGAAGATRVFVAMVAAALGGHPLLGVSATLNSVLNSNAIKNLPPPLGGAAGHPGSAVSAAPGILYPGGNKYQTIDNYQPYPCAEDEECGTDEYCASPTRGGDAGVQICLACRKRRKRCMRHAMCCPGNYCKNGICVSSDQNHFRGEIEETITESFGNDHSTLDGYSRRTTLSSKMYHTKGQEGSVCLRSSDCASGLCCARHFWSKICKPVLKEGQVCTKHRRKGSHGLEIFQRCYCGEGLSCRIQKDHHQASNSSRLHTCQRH
Chain of Follistatin-related protein 3 (Homo sapiens) (O95633 whole entry, looked up): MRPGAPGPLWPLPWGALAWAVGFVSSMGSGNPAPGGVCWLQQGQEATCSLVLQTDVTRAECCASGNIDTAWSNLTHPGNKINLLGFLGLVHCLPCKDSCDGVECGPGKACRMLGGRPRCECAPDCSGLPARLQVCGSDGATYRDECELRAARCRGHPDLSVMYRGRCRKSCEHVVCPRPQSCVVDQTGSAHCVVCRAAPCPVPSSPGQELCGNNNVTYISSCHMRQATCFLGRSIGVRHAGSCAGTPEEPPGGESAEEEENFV
Chain of Left-right determination factor 2 (Homo sapiens) (O00292 whole entry, looked up): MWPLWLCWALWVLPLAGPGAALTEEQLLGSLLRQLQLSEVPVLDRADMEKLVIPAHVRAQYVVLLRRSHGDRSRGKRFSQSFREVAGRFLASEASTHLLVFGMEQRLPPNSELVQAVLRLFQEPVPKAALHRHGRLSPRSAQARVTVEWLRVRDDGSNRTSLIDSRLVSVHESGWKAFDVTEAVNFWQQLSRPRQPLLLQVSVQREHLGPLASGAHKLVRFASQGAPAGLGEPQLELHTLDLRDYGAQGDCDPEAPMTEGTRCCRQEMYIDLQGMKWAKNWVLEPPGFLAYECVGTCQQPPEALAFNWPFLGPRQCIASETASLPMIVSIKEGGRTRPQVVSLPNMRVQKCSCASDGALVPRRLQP
Chain of Fibroblast growth factor 10 (Homo sapiens) (O15520 whole entry, looked up): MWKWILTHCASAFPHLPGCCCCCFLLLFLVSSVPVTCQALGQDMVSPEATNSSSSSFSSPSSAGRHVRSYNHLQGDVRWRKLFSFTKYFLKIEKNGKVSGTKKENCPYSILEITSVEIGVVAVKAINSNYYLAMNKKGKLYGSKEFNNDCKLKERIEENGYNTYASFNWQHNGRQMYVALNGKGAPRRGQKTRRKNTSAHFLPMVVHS
Chain of Torsin-1A-interacting protein 1 (Homo sapiens) (Q5JTV8 whole entry, looked up): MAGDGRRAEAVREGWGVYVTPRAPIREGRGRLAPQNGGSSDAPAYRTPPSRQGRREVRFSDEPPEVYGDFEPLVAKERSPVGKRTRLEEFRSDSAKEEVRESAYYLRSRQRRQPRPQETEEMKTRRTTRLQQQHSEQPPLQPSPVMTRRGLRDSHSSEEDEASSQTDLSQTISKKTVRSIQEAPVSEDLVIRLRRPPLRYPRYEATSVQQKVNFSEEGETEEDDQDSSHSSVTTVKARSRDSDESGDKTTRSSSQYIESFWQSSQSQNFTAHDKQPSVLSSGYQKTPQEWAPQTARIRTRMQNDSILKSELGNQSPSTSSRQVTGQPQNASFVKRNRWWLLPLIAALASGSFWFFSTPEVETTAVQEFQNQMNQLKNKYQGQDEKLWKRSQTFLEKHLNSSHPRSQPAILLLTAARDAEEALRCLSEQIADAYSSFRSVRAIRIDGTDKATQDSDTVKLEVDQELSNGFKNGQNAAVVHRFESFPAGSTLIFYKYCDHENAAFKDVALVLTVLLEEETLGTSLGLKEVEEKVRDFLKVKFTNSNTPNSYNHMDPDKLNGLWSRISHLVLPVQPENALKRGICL
Chain of Epidermal growth factor receptor (Homo sapiens) (P00533 whole entry, looked up): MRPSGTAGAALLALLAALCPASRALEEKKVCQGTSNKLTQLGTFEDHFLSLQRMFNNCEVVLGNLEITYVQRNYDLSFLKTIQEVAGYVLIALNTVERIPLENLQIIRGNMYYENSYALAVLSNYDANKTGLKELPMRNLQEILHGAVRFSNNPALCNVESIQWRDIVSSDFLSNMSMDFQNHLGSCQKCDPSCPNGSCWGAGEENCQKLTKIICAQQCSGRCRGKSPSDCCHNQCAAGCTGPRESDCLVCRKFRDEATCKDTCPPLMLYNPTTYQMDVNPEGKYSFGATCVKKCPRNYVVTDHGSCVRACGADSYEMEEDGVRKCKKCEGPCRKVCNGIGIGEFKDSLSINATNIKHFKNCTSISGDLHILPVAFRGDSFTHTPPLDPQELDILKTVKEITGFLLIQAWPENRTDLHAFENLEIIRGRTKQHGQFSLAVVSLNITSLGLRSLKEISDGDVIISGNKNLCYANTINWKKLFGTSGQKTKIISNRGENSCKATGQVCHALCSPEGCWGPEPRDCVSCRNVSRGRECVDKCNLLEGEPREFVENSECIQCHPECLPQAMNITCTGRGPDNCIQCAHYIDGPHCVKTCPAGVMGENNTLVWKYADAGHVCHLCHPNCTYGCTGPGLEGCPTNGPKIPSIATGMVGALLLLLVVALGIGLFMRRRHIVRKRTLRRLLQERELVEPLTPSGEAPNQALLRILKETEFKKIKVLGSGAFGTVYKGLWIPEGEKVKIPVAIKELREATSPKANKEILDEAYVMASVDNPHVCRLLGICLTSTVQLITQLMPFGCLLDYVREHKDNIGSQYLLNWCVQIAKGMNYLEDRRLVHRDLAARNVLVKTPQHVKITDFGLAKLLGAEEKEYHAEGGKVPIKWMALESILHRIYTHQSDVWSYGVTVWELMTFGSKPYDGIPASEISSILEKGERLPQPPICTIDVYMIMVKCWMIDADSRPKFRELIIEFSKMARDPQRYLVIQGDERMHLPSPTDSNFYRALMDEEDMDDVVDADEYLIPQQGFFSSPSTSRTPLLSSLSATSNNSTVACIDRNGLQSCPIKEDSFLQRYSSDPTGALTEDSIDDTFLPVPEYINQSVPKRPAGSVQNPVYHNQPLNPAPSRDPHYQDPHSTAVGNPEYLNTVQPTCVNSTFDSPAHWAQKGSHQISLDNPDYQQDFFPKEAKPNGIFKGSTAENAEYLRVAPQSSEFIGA

SMILES	composite z-score [1]	composite z-score [2]	composite z-score [3]	z-score [4]	composite z-score [5]	composite z-score [6]	composite z-score [7]	composite z-score [8]	composite z-score [9]	composite z-score [10]	composite z-score [11]	z-score [12]	composite z-score [13]	composite z-score [14]	composite z-score [15]	composite z-score [16]	composite z-score [17]	composite z-score [18]	composite z-score [19]	composite z-score [20]
CCOC(=O)C[C@H]1[C@H](OC(=O)Cc2ccc3c(c2)OCO3)[C@@H](NC(=O)c2ccc(-c3ccccc3)cc2)c2cc(OCCCO)ccc2N1C(=O)c1ccc2ccccc2n1	-0.0119	-0.319	-0.486	-2.82 (inactive)	0.556	0.28	0.468	0.321	0.434	-0.0169	0.226	-1.37	0.445	0.284	-0.788	-0.0828	-0.146	-0.261	0.142	0.0797
COc1ccc(COC2OC[C@]3(C)[C@H]4C5=C(CN3C(=O)OC(C)(C)C)[C@H](C)C(CO)C(CO)C5CC[C@@H]24)cc1 (stereo not given in full)	1	1.06	0.983	-0.807 (inactive)	0.755	1.3	-0.452	1.07	-0.432	0.797	1.27	-0.355	-0.877	1.44	0.86	0.0118	0.202	0.97	1.17	0.608
COCC(=C=CC[C@@H](O)c1ccccc1OCCO)C[C@@H](O)c1cc(Cl)cc(Cl)c1O	0.781	-0.174	-0.607	-0.458 (inactive)	1.23	1.28	0.334	1.23	0.317	0.495	1.44	-2.21	0.635	0.362	-0.534	-0.126	-0.14	-0.0863	0.704	0.792
O=C1C[C@]2(c3ccc([N+](=O)[O-])cc3)C(=O)N(CCN3CCOCC3)c3cc(CO)ccc3[C@H]2N1C1CCCCC1	0.781	0.42	0.828	-1.05 (inactive)	-0.142	-0.587	-0.517	-0.875	-0.877	0.342	-1.26	-0.809	-0.91	-0.146	0.0884	-0.363	-0.211	-0.405	-0.308	-0.251
COC(=O)c1c(CC[C@@H](CO)NC(=O)N2CCC[C@H]2Cn2cc(-c3ccccn3)nn2)oc(C(C)=O)c1C(=O)OC	1.23	-0.238	-0.337	-1.25 (inactive)	0.0437	0.209	0.0417	-0.144	-0.17	0.113	0.0413	-1.03	-0.219	-0.209	-0.747	-0.152	-0.0474	-0.0418	-0.219	-0.0614
CC(C)C[C@@H]1NC(=O)[C@H]2C[C@@H](C(=O)NCCCCCCN(C)C)[C@@H](c3ccc(O)cc3)N2C1=O	1.44	0.158	-0.0008	0.561 (inactive)	1.2	1.32	0.653	1.13	1.4	1.12	1.09	0.414	1.06	-0.631	-1.19	-0.0337	0.207	-0.284	1.03	0.419
Cc1ccc(S[C@]2(C(=O)NC(C)C)CC(=O)N(Cc3ccccc3Cl)[C@@H]2c2ccc(CO)cc2I)cc1	1	0.0056	1.07	0.0132 (inactive)	-1.05	-0.26	-1.51	-0.674	-1.39	0.762	0.472	-2.47	-2.08	0.0453	-0.174	-0.252	-0.283	-0.158	-0.252	1.33
COc1ccc([Si](C)(C)[C@H]2[C@H](CCO)O[C@@]3(C(=O)N(C)c4c(Br)cc(C)cc43)[C@@H]2C)cc1	0.717	-0.0044	0.202	4.6 (inactive)	0.333	0.223	0.127	0.4	0.0138	0.449	-0.122	-5.23	0.304	0.388	0.204	-0.0944	-0.138	0.474	0.269	0.541
CN1C(=O)C2C=CC(C(O)c3cccs3)N(Nc3ccccc3)C2C1=O (stereo not given)	0.748	0.168	0.272	1.46 (inactive)	0.765	0.0802	0.007	0.174	-0.0478	0.693	0.548	-0.304	0.0032	0.041	-0.591	0.211	0.265	0.0924	0.558	0.336
O=C1OCCC/C=C\[C@H]2OC34C=CCN(c5ccc6ccccc6c5)C(=O)[C@H]3N(CCCCCCO)C(=O)[C@@H]4C12 (stereo not given in full)	1.35	-0.234	0.711	-1.39 (inactive)	-0.873	-0.525	0.102	0.0824	-1.71	0.998	-1.45	-0.625	-0.955	-0.761	-0.384	-0.176	-0.179	-0.388	2.93	-0.182
COc1ccc(C(=O)Nc2ccc(CN3C(=O)[C@@]4(O[C@@H](CCn5cc([C@H](O)c6ccccc6)nn5)[C@H]([Si](C)(C)c5ccc(OC)cc5)[C@H]4C)c4ccccc43)cc2)cc1	0.834	-0.0682	0.512	-1.06 (inactive)	-0.0022	0.054	-0.591	0.183	-0.347	0.975	1.26	-4.67	-0.553	0.168	-0.0823	-0.0896	-0.0337	0.103	0.485	0.572
